High-throughput results as filed in PubChem.
BCR signal inh: inhibitors of chronic active B-cell receptor signaling. ABC-DLBCL IkBa-CBG/CBR reporter, luminescence ratio, 4 h. Potency, µM (series often up to 46.1 µM), usual class: inhibitors. 0.05% of 340,000 active. AID 493014; active = well fitted inhibition curve with a large enough effect in the signal ratio, with a control signal flat, not every such curve was filed as active; inconclusive = small, poorly fitted or top-dose-only effect, or effect the other way, or a change in a side signal; the % refers to the signal ratio
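Doxycycline induced both beetle luciferases in TMD8 lymphoma cells; IKK-driven degradation limits the IkappaBalpha-fused green signal, while red luminescence normalises for cell number and nonspecific effects. Compounds tested up to 46 uM, 4 hrs.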
Giardia killer: Giardia lamblia killing; Giardia lamblia trophozoite viability; 0.15% of 340,000 active; AID 540267; activity change, % at 7.66 µM, hits read low; in the data active = activity change below about -80%; inconclusive = between about -30% and that limit;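 note: parasites exposed to compound for two days anaerobically before the ATP read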
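Luminescent ATP signal served as the viability read-out, measured 15-30 min after adding ATP detection reagent to trophozoites that had been incubated with compounds for 48 hrs at 37 deg C anaerobically at 100 cells/well.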
RORg inh: inhibitors of mouse ROR gamma transcriptional activity. P51450. Drosophila S2 Gal4-RORgamma UAS-luciferase reporter, 20 h. Potency, µM (highest dose often 53.6 µM), actives largely listed as inhibitors. 5.4% of 310,000 active; note: nearly all actives have a fitted effect of over 60% in size
Target sequence (P51450 whole entry, looked up, the tested form may be a part): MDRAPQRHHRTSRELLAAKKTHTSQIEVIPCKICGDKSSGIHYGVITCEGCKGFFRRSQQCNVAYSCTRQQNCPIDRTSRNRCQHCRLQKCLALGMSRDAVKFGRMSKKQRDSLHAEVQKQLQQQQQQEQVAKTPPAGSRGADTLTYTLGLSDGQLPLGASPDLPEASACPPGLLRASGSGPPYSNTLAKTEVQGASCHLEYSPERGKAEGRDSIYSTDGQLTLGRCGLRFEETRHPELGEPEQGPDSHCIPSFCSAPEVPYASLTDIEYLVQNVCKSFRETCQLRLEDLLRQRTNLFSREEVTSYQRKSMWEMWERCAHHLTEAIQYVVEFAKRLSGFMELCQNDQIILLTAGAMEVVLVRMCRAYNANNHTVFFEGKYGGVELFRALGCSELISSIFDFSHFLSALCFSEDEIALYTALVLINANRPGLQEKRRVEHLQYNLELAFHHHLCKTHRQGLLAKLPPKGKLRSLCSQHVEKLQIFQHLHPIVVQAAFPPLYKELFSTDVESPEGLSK
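Drosophila S2 cells stably expressing Gal4-DBD/mouse RORγ fusion under metallothionein promoter plus UAS-luciferase; compound 1 h, then 700 uM CuSO4 induction for 20 h at ambient temperature; inhibition read as reduced luminescence.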
Gal4-VP16 FLuc: inhibits Gal4-VP16 luciferase reporter, ROR gamma counter-screen. Potency, µM (series often up to 53.6 µM), most hits filed as inhibitors. Drosophila S2 Gal4-VP16 UAS-luciferase, luminescence, 20 h. 3.5% of 310,000 active;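 note: Gal4-VP16 expression switched on by copper sulfate through the metallothionein promoter; nearly all actives have a fitted effect of over 50% in size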
MCF10A rereplic: DNA re-replication induction in MCF 10a cells. MCF 10A DNA re-replication, Hoechst nuclear intensity, 48 h. Potency, µM (titrated, usually from 46.1 µM), actives largely listed as activators. 2.9% of 350,000 active. AID 624296; note: nearly all actives have a fitted effect of over 50% in size
SW480 rerep: induces DNA re-replication in SW480 colon adenocarcinoma cells; SW480 DNA re-replication, Hoechst DNA content imaging, 48 h; Potency, µM (series often up to 46.1 µM), most hits filed as activators; 1.8% of 340,000 active; note: nearly all actives have a fitted effect of over 55% in size
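Image-based DNA-content assay: after two days of treatment, nuclei were labelled with the DNA dye Hoechst and imaged, and hits were compounds raising the count of nuclei showing high fluorescence intensity.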
Of the large screens only hits and unclear results are named; the others gave an inactive call. Hits are enriched below; roughly 8.3% of the tested compounds scored in any of these assays. Unless noted, calls come from the whole dose curve; as a rule, active = well fitted curve in the direction sought with a large enough effect; inconclusive = small, poorly fitted or top-dose-only effect, or another doubt; inactive = no such curve, though single readings can be large; an effect the other way counts as inactive or inconclusive.

O=C(Nc1ccc(Cl)cc1Cl)NC1CCCC1	BCR signal inh inconclusive
CCOc1ccc(-n2nnnc2SCC(=O)NNC(=O)c2ccco2)cc1	none
COc1ccc(-c2cc(C(=O)Nc3ccc(S(N)(=O)=O)cc3)c3ccccc3n2)cc1OC	BCR signal inh inconclusive, MCF10A rereplic 8.2µM, SW480 rerep 5.8µM
COc1ccc(CCNC(=O)COc2cccc(-n3cnnn3)c2)cc1	none (no result: RORg inh, Gal4-VP16 FLuc)
Cc1nn(Cc2ccc(F)cc2)c(C)c1NC(=O)C1c2ccccc2Oc2ccccc21	Gal4-VP16 FLuc inconclusive, MCF10A rereplic 18µM
COc1ccccc1C1c2ccc3ccccc3c2Oc2ncn(CCCO)c(=N)c21 (stereo not drawn)	BCR signal inh inconclusive, MCF10A rereplic inconclusive
CC(=O)c1cccc(S(=O)(=O)N2CCC(C(=O)OC3CCOC3=O)CC2)c1 (stereo not drawn)	none (no result: RORg inh, Gal4-VP16 FLuc)
COc1ccc(Nc2nc(C)c(-c3ccccc3)s2)cc1	BCR signal inh inconclusive, RORg inh 11µM, Gal4-VP16 FLuc inconclusive, MCF10A rereplic inconclusive (no result: SW480 rerep)
CCN(c1ccccc1)S(=O)(=O)c1ccc(OC)c(NC(=O)CNC)c1	MCF10A rereplic 8.2µM
O=C1NC2(CCSC2)C(=O)N1CC(=O)N(Cc1ccccc1)C1CCS(=O)(=O)C1 (stereo not drawn)	none
COc1ccc(-c2csc(NC3OC(=O)c4c3ccc(OC)c4OC)n2)cc1OC (stereo not drawn)	BCR signal inh inconclusive, RORg inh 3.5µM, Gal4-VP16 FLuc 7.9µM, MCF10A rereplic inconclusive
CC(C)(C)Cc1nnc(NC(=O)CCC2CCCCC2)s1	none
NC(=S)N/N=C/c1ccc(-n2nncc2-c2ccc(Cl)cc2)cc1	BCR signal inh inconclusive, RORg inh 5.62µM, Gal4-VP16 FLuc inconclusive, MCF10A rereplic inconclusive, SW480 rerep inconclusive
Cn1c(-c2cccs2)nc2ccccc21	RORg inh 12.6µM
CCc1cc(-c2[nH]ncc2-c2ccc(OC)cc2)c(O)cc1O	BCR signal inh inconclusive
Cc1ccc(C(=O)Nc2ccc(N3CCN(C)CC3)cc2)c(Cl)c1	none
O=C(NCCc1c[nH]c2ccccc12)/C(=C\c1cccnc1)NC(=O)c1ccccc1F	none
Cc1cc(N2CCN(C)CC2)nc2ccc(NC(=S)N3CCN(c4ccc(Cl)cc4)CC3)cc12	BCR signal inh inconclusive, Giardia killer inconclusive, RORg inh inconclusive, Gal4-VP16 FLuc inconclusive, MCF10A rereplic 29µM, SW480 rerep 12µM
COc1ccc(OC)c(NC(=O)CN(Cc2ccc(F)cc2)C2CCCCC2)c1	RORg inh inconclusive, Gal4-VP16 FLuc 18µM, MCF10A rereplic 18µM
COc1ccc(NC(=O)CC2(CC(=O)O)CCCC2)cc1	none
CCOC(=O)c1cc(-c2ccco2)nc2c1c(C)nn2-c1ccccc1	Gal4-VP16 FLuc inconclusive, MCF10A rereplic 9.2µM
CC(=O)c1cccc(Nc2c3c(nc4ccccc24)CCC3)c1	BCR signal inh inconclusive, MCF10A rereplic inconclusive, SW480 rerep 5.8µM
O=C(Nc1ccc(Oc2ccccc2)nc1)C1CCN(Cc2ccco2)CC1	none
Cc1cccc(Nc2ncnc3onc(-c4cccc(Cl)c4)c23)c1C	none
CCC1=Nc2cc(C(=O)NCC3CCCO3)ccc2Sc2ccc(Br)cc21 (stereo not drawn)	BCR signal inh inconclusive, MCF10A rereplic inconclusive, SW480 rerep 10.3µM
COCCn1c(-c2cccs2)nc2nc3ccccc3nc21	MCF10A rereplic inconclusive, SW480 rerep 7.31µM
CC1CCN(C(=O)/C(=C/c2ccccc2Cl)c2ccccc2)CC1	Gal4-VP16 FLuc inconclusive, MCF10A rereplic 16µM
CCCNC(=O)CSc1nc2ccccc2c(=O)n1CCC	none
Cn1c(=O)n(C)c2cc(NC(=O)CCc3ccccc3)c(Br)cc21	BCR signal inh inconclusive, MCF10A rereplic inconclusive
N#Cc1c(Cl)nc(N/N=C/c2ccccc2)c(Cl)c1Cl	BCR signal inh inconclusive, RORg inh 8.9µM, Gal4-VP16 FLuc 5µM (no result: SW480 rerep)
Clc1cccc(-c2ccc(CNCc3ccccn3)o2)c1	RORg inh 11.2µM, Gal4-VP16 FLuc inconclusive
